Unmarked numbers belong to inactive results. The rule behind the calls is not given here.

Sequence of 5-HT1A receptor (P08908 whole entry, looked up): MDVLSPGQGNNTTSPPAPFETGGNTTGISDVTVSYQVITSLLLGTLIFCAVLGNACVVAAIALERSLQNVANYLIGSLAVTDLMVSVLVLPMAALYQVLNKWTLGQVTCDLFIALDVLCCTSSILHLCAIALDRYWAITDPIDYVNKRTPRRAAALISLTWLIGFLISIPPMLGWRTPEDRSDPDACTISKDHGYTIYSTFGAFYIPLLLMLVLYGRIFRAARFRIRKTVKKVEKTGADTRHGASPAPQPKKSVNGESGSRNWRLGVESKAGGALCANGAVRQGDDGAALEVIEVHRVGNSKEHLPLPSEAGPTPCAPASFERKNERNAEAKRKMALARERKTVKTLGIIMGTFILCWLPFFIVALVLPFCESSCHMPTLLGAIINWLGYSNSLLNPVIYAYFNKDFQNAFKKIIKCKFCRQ

The test deals with 5-HT1A receptor (human, UniProt P08908). As to the kind of experiment: primary screen, binary call; higher = more effect of the substance. More on the design: hit call from the mean of at least two separate experiments. Conditions: 10 µM. As to the method:
GPCR radioligand binding assays were performed in HEK293 cells with stable expression of human 5-HT1A, 5-HT6, and 5-HT7b receptors (prepared with the use of Lipofectamine 2000). Non-specific binding was defined with 10 µM of 5-HT in 5-HT1AR and 5-HT7R binding experiments, whereas 10 µM of mianserin was used in 5-HT6R assays, respectively. Each compound was tested at 10 µM concentration. Results were expressed as means of at least two separate experiments.
On to `O=C1NC(=O)/C(=C\c2cccs2)N1`, for which the 5-HT1 is 0.
As to `COc1ccccc1C1CCNCC1`, the 5-HT1 was 1 (active).
For the molecule `O=C1CC(CSc2ccc(Cl)cc2)=NN1`, the 5-HT1 was 0.
On to `O=C(O)c1cnc(-c2ccccc2)s1`, for which the 5-HT1 was 0.
Consider `O=C1CSC(Nc2ccc(F)cc2)=N1`, for which the 5-HT1 was 0.
As for `Oc1ccccc1N1CCCCC1`, the 5-HT1 was 0.
On to `Cn1c(CO)nc2ccccc21`, for which the 5-HT1 is 0.
`COc1ccc(C2=CCNCC2)cc1`: the 5-HT1 is 0.
For `COC(=O)c1c(C)nc(C2CC2)[nH]c1=O`, the 5-HT1 was 0.
For the molecule `NCC1(c2ccccc2)CCOCC1`, the 5-HT1 is 0.
For `O=C(O)C1CCCN(C(=O)N2CCCC2)C1` (stereo not shown), the 5-HT1 was 0.
For `N#Cc1ccc(C(=O)N2CCOCC2)cc1` the value was 0.
For the molecule `N#Cc1ccc2ncsc2c1`, the 5-HT1 is 0.
For `CN(C)c1cc(CN)ccn1` the value was 0; for `Cn1c(N)nc2ccccc21`, 0.
As to `CC(=O)c1ccc2c(c1)CNCC2`, the 5-HT1 is 0.
Regarding `Cc1nc(-c2ccccc2)cs1`, the 5-HT1 is 0.
Turning to `CC1(C)OC(=O)c2cc(Br)c(O)cc2O1`, the 5-HT1 was 0.
As to `O=C(O)CC1CCC(=O)N1` (stereo not shown), the 5-HT1 was 0.
For `COc1ccc(CN2CCNCC2)cc1F`, the 5-HT1 is 0.
Turning to `O=c1[nH]ncc2c1oc1ccccc12`, the 5-HT1 was 0.
`c1ccc2c(N3CCNCC3)ccnc2c1`: the 5-HT1 was 1 (active).
As for `O=C(c1ccncc1)N1CCNCC1`, the 5-HT1 was 0.
In the case of `Oc1nnc(-c2ccccc2)o1` it was 0.
On to `O=C(c1ccccc1F)N1CCNCC1`, for which the 5-HT1 is 0.
As to `Fc1ccc(CC2CCCNC2)cc1` (stereo not shown), the 5-HT1 was 0.
Take `O=C1NC(=O)C2(CCc3ccccc32)N1` (stereo not shown): the 5-HT1 was 0.
In the case of `COc1cccc(NC2=NCCCCC2)c1`, the 5-HT1 was 0.
As for `FC1(F)CNCC(F)(F)O1`, the 5-HT1 was 0.
Take `Cc1ccc(CCNc2ccccc2)cn1`: the 5-HT1 is 0.
On to `CCc1nccn1CC(=O)O`, for which the 5-HT1 was 0.
`N#CCCN1CCc2ccccc21`: the 5-HT1 was 0.
In the case of `O=C(CN1CCNCC1)c1ccccc1`, the 5-HT1 is 0.
Regarding `O=C1CCC(=O)N(c2ccccc2)N1`, the 5-HT1 was 0.
As to `O=c1[nH]c2c(s1)CCC2`, the 5-HT1 is 0.
Turning to `NC(c1ccccc1)c1ccccc1`, the 5-HT1 is 0.
With `Cc1cc(N)no1`, the 5-HT1 is 0.
In the case of `N#CC1CCS(=O)(=O)C1` (stereo not shown) it was 0; in that of `O=C(Nc1ccccc1)C1CC1`, 0; in that of `O=C(O)c1ccc(CN2CCOCC2)cc1`, 0.

Source of the values: paper PMC8159961, “Exploring protein hotspots by optimized fragment pharmacophores” (Nature Communications, 2021).
